# SMARCA2 activ: activators of SMARCA2 function; MG213 cells, MMTV-luciferase reporter, dexamethasone, overnight; activation, % at 9.1 µM; 1% of 370,000 active; in the data active means activation above about 7.8%;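 further: 0% = vehicle wells and 100% = reference activator wells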
# hcDAF12 agonist: activates DAF-12 receptor from parasite H. contortus; HEK293 hcDAF-12 lit1-tk-luc reporter, luminescence; 0% DMSO, 100% Δ7-dafachronic acid; activation, % at 6.8 µM; 1.4% of 370,000 active; AID 652067;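 active means activation above the mean of all tested compounds plus 3 SD, cut at about 5.5% in these data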;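 further: 100% = response to 3 µM Δ7-dafachronic acid high control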
# hgDAF12 agonist: activates the H. glycines DAF-12 receptor ligand-binding domain; activation, % at 6.8 µM; 1.8% of 370,000 active; AID 687014; HEK293 GAL4-hgDAF12 UAS-luciferase reporter, agonist luminescence; normalized to butyrate control;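 active means activation above a cutoff set at the mean of all screened compounds plus 3 SD, cut at about 10% in these data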;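 further: 0% = DMSO wells and 100% = sodium butyrate wells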
# ssDAF-12 act: activates DAF-12 receptor from parasite S. stercoralis; HEK293 ssDAF-12/GRIP1 lit1-tk-luc reporter, luminescence; % of 3 µM dafachronic acid response; activation, % at 6.8 µM; 1% of 370,000 active; AID 652126;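 active means activation above the mean over all tested compounds plus 3 SD, cut at about 0.9% in these data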;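 further: 0% = DMSO-only wells and 100% = 3 µM delta7-dafachronic acid wells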
# DAX1 inh-1: DAX1 (NR0B1) inhibition, primary screen. HEK293T StAR-luciferase reporter, SF-1/DAX-1 repression relief. inhibition, % at 6.8 µM. 1.1% of 370,000 active;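 active means inhibition above the mean over all tested compounds plus 3 SD, cut at about 3.6% in these data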;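 further: 0% = DAX-1 cells with DMSO and 100% = cells lacking DAX-1 with DMSO; higher inhibition means more luminescence from relief of DAX-1 repression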
# DAX1 inh-2: inhibitors of human orphan nuclear receptor DAX1 (NR0B1); HEK293 Gal4-DAX1 luciferase reporter, luminescence; P51843; AID 504766; 0.99% of 340,000 active; inhibition, % at 6.75 µM;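 active means inhibition above the mean over all tested compounds plus 3 SD, cut at about 4.2% in these data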;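 further: 0% = DAX1-transfected cells with DMSO and 100% = empty-vector control cells with DMSO; inhibition shows as a rise in luminescence from relieved DAX1 repression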
# Target sequence (P51843 207-470 limits assumed): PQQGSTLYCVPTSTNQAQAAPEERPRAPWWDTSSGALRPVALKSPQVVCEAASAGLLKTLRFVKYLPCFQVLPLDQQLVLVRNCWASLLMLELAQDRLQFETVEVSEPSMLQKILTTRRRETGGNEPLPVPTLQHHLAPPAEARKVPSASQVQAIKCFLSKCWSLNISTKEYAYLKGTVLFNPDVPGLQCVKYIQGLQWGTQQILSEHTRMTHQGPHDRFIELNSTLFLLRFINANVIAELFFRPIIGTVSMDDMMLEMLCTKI
# LXR ag: counter-screen for hcDAF-12 agonists: agonists of human LXR-beta | shares compounds with hcDAF12 agonist | HEK293 Gal4-LXR tk-luc reporter, luminescence, 24 h; normalized: DMSO 0%, positive control 100% | activation, % at 6.8 µM | 3,400 tested, under 10 active | AID 743027;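 active means mean percent activation of the reporter above a cutoff set as the average over tested compounds plus their standard deviation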
# hcDAF12 ag: confirmation of H. contortus DAF-12 agonists; shares compounds with hcDAF12 agonist; AID 743032; activation, % at 6.8 µM; 61% of 3,400 active; HEK293 hcDAF-12 lit1-tk-luc reporter, luminescence; % of Δ7-dafachronic acid response;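 active means mean activation across triplicate tests above the threshold derived from the earlier primary screen, cut at about 5.5% in these data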;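 further: 0% = DMSO only wells and 100% = 3 µM Δ7-dafachronic acid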
# Numbers without * were called inactive; . = no result given. Shown are actives, neighbours in structure and some others; about 4.8% of the full set was active somewhere.
SMILES,SMARCA2 activ,hcDAF12 agonist,hgDAF12 agonist,ssDAF-12 act,DAX1 inh-1,DAX1 inh-2,LXR ag,hcDAF12 ag
CN(Cc1nc2ccccc2c(=O)[nH]1)C(=O)c1cccc(S(=O)(=O)N2CCc3ccccc32)c1,-2.6,2.3,-7.9,-1.8,0.8,-1.6,.,.
CCOCc1nnc(NC(=O)C2c3ccccc3Oc3ccccc32)s1,-1.8,-0.7,-5.2,-1.0,-0.3,0.0,.,.
CCOC(=O)C1=CC[C@@H](c2ccccc2C(F)(F)F)N(S(=O)(=O)c2ccc(C)cc2)[C@H]1c1ccc(C#N)cc1,-2.7,-0.6,-1.0,-0.7,3.1,.,.,.
COC(=O)c1sccc1NC(=O)CSc1ccccc1NC(=O)CNC(C)C,-0.5,0.1,1.0,-0.6,-0.6,-1.6,.,.
Cc1ccc(S(=O)(=O)N2CCOCC2)cc1NC(=O)CSc1nnc(COc2ccccc2F)n1N,-1.8,-2.7,-1.4,-1.3,0.3,0.2,.,.
Cc1ccc(C(=O)COC(=O)c2cccs2)cc1,2.1,7.0*,9.3,0.7,4.5*,1.6,1.0,5.2
COc1ccc(CN2CCNC(=O)C2CC(=O)NC2CCCCCCC2)cc1C (stereo not given),-0.2,1.0,1.3,-0.7,0.2,0.0,.,.
Cc1ccc(C)c(NC(=O)C(=O)NCC2CCCN2S(=O)(=O)c2cccs2)c1 (stereo not given),-3.4,-1.2,0.8,-1.3,-2.9,-1.6,.,.
CC(=O)Nc1ccc2c(c1)nc1n2CCSC1,2.1,-2.0,0.5,-1.5,-0.1,-0.3,.,.
COc1ccc(N2C(=O)S[C@@H]3CS(=O)(=O)C[C@@H]32)cc1,-4.2,-2.2,-2.9,-1.2,0.1,0.1,.,.
CCOC(=O)c1ccc(NCc2cccnc2)cc1,0.8,-1.2,1.4,-0.9,0.1,2.2,.,.
O=C(NNc1ccccc1Br)C(=O)n1ccc2ccccc21,-1.1,7.6*,1.4,0.0,-0.3,0.1,-0.3,1.9
CC(C(=O)Nc1ccccc1C(F)(F)F)N1CCN(C)CC1 (stereo not given),-1.1,1.1,0.0,-1.7,0.2,1.6,.,.
COc1ccccc1C(=O)N/N=C(\C)CC(=O)Nc1ccc(Cl)cn1,1.3,6.6*,5.3,0.0,2.5,2.7,-0.1,2.6
CCC(=O)N1c2ccc(S(=O)(=O)NCc3ccccc3)cc2CC1C (stereo not given),-3.0,-0.5,0.0,-1.2,-2.6,0.7,.,.
CN1CCC/C1=C/C=C1\SC(=S)NC1=O,-0.4,7.0*,0.9,-0.9,0.6,2.8,0.2,3.1
CCOC(=O)N1CCC(NC(=O)c2cc3c(-c4ccc(Cl)cc4)nn(C)c3s2)CC1,1.2,7.8*,0.3,0.2,1.1,0.3,-0.4,0.5
Nc1ccccc1N1C(=O)c2cccc3cccc(c23)C1=O,1.5,6.7*,4.2,0.2,0.5,.,0.1,5.3
CN=c1scc(-c2ccccc2F)n1/N=C/c1ccc(O)c(O)c1O,-1.3,7.2*,6.0,0.6,3.1,-2.3,1.3,16.3*
Nc1ccn([C@@H]2O[C@H](C(=O)NCCCN3CCCC3=O)[C@@H](O)[C@H]2O)c(=O)n1,-2.5,-1.0,-0.8,-1.1,-0.8,.,.,.
CNc1nc(-c2ccccc2)[n+](-c2ccc(C)cc2)s1,2.9,11.3*,8.1,1.1*,1.7,-1.8,-0.3,-0.3
Clc1cccc(-c2nc(-c3ccccn3)no2)c1,4.5,9.7*,4.5,-0.2,1.0,-4.6,1.1,11.8*
Cc1ccc(C2c3[nH]c4ccccc4c3C[C@H]3C(=O)N(c4ccccc4C(=O)N4CCC[C@H]4C(=O)O)C(=O)N23)cc1 (stereo not given in full),1.5,7.6*,4.3,0.0,0.6,1.7,-0.3,3.2
Cc1ccc(S(=O)(=O)c2nc(NN(C)C)sc2Cl)cc1,-0.7,-1.1,-2.9,-1.6,-2.3,-1.3,.,.
O=C(O)CCCNC(=O)CCn1nnc2ccccc2c1=O,-0.7,-0.6,0.4,-1.7,0.7,2.5,.,.

# High-throughput results deposited in PubChem by The Scripps Research Institute Molecular Screening Center.
